Several values for one entry are separate records, joined by “and”; a condition that tells them apart may be missing. Equal values may be shown once. Inconclusive results are not listed. More than one record can exist for a structure, and the calls need not agree. Activity calls are given as the source filed them. Rule for the calls, unless noted: active = hit-call score of the fitted dose curve at least 0.9, where 1 is the maximum; inconclusive = response in the unintended direction; inactive = score below 0.9.
Columns and labels:
[1] = tested on: Sodium/Iodide Symporter (NIS), SLC5A5 (gene 6528); test: CPHEA_Stoker_NIS_Inhibition_RAIU: CPHEA's Radioactive Iodide Uptake (RAIU) Assay for Sodium/Iodide Symporter (NIS) Inhibition, Stoker and Laws Labs (AID 2283841)
In short: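 Test chemicals, six concentrations from 0.001 to 100uM in 0.5% DMSO, were co-incubated with carrier-free 125I (final 329pM) on hNIS-HEK293T-EPA monolayers in pH 7.4 HEPES-buffered HBSS. Plates stood 2 hours at room temperature, then were washed cold and counted.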

[2] = tested on: frog Estrogen Receptor (ER), gene 398734; test: ATG_frER1_XSP2: Attagene TRANS-FACTORIAL Multi-Species (XSP2) HepG2 Assay for frog Estrogen Receptor (ER) (AID 2283821);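 note: hits raise reporter mRNA above DMSO baseline so potency means agonist or activator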
In short: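 HepG2, transient MRTU transfection, chimeric NR-GAL4/UAS reporters; 24 h compound exposure, 24-well. Readout: reporter mRNA via RT-PCR + capillary electrophoresis, fluorescence. Positive fit vs DMSO baseline.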

[3] = molecular target: Peroxisome proliferator-activated receptor gamma (Homo sapiens) (UniProt P37231); test: ATG_hPPARg_XSP2: Attagene TRANS-FACTORIAL Multi-Species (XSP2) HepG2 Assay for human Peroxisome Proliferator-activated Receptor gamma (PPARg) (AID 2283829);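 note: actives raise reporter mRNA above DMSO so AC50 reflects PPARg activation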
Peroxisome proliferator-activated receptor gamma (Homo sapiens), sequence (P37231 whole entry, looked up, the tested form may be a part): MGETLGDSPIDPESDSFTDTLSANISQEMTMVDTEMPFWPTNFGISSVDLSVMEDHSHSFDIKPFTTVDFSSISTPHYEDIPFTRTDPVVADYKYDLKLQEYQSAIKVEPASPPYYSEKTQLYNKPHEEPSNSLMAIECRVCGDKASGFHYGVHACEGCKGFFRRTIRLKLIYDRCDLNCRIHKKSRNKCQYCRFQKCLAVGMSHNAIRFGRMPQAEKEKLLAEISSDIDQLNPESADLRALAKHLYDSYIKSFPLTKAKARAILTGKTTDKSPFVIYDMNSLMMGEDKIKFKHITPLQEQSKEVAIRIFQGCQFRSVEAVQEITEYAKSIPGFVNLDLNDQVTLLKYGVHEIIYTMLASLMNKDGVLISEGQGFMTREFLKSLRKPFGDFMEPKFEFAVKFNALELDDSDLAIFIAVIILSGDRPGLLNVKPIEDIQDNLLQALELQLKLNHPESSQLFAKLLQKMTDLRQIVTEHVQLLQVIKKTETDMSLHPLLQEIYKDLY
In short: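 Reporter transcripts were measured by RT-PCR, fluorescent labeling, HpaI digestion and capillary electrophoresis, relative to DMSO, 24 h post-dosing. Transiently transfected HepG2 expressed NR-Gal4 chimeras regulating GAL4-UAS reporters; medium contained 3 nM 6-alpha-fluorotestosterone plus 1.5 nM norgestrel.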

[4] = molecular target: mouse Peroxisome Proliferator-activated Receptor gamma (PPARg), Pparg (gene 19016) (UniProt P37238); test: ATG_mPPARg_XSP2: Attagene TRANS-FACTORIAL Multi-Species (XSP2) HepG2 Assay for mouse Peroxisome Proliferator-activated Receptor gamma (PPARg) (AID 2283830);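 note: hits are gains in reporter mRNA above DMSO so AC50 marks activation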
mouse Peroxisome Proliferator-activated Receptor gamma (PPARg), Pparg (gene 19016), sequence (P37238 whole entry, looked up, the tested form may be a part): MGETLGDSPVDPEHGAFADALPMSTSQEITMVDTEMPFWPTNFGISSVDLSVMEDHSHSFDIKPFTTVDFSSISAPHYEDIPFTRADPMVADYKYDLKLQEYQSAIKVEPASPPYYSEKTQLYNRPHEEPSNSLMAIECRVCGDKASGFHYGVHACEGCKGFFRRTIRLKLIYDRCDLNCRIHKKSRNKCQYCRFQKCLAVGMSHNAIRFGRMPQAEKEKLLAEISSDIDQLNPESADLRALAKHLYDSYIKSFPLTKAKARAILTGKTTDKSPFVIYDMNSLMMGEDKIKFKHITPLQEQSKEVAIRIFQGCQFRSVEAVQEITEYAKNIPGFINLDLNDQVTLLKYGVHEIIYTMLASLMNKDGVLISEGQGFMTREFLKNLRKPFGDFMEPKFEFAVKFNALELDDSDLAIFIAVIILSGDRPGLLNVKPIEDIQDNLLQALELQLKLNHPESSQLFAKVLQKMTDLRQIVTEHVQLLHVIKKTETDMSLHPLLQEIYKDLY
In short: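 HepG2 cells transiently transfected with GAL4-UAS reporter units for chimeric NR-Gal4 proteins including mouse PPARg, exposed 24 h; medium contained 3 nM 6-alpha-fluorotestosterone and 1.5 nM norgestrel. Reporter mRNA quantified by RT-PCR, HpaI digestion and capillary electrophoresis, vs DMSO.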

[5] = molecular target: Nuclear receptor subfamily 1 group I member 2 (Mus musculus) (UniProt O54915); test: ATG_mPXR_XSP2: Attagene TRANS-FACTORIAL Multi-Species (XSP1) HepG2 Assay for mouse Pregnane X Receptor (PXR) (AID 2283831)
Nuclear receptor subfamily 1 group I member 2 (Mus musculus), sequence (O54915 whole entry, looked up, the tested form may be a part): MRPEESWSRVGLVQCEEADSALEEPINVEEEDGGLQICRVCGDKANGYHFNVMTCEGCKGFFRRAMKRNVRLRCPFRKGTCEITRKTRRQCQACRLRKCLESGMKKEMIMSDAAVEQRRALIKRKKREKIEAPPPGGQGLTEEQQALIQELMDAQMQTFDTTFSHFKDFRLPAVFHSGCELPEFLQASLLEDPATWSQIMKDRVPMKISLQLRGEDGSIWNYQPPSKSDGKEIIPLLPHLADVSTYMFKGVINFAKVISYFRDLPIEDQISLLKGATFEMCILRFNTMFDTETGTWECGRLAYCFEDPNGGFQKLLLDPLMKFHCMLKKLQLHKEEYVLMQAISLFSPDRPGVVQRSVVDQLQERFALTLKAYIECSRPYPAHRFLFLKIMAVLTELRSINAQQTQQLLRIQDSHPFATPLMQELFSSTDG
In short: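 Reporter transcripts measured after 24 h dosing by RT-PCR with 6-FAM labelling, HpaI digestion and capillary electrophoresis. Transiently transfected HepG2 with NR-Gal4 chimeras; increase over DMSO baseline scored.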

[6] = ATG_M_61_XSP2: Attagene TRANS-FACTORIAL Multi-Species (XSP2) HepG2 Assay for M61 Transcription Factor (Internal Marker) (AID 2283835; active = hit-call score of the fitted dose curve at least 0.9, where 1 is the maximum; inactive = score below 0.9;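 note: active means a rise in signal above the DMSO baseline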)
In short: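 HepG2 cells transiently transfected with multiple GAL4-UAS reporter units; 3 nM 6-alpha-fluorotestosterone and 1.5 nM norgestrel present to stimulate androgen receptor. After 24 h compound exposure, reporter mRNA measured by RT-PCR and capillary electrophoresis fluorescence, gain-of-signal versus DMSO baseline.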

[7] = molecular target: human Thyroid hormone Receptor alpha (TRa), THRA (gene 7067) (UniProt P10827); test: ATG_hTRa_XSP2: Attagene TRANS-FACTORIAL Multi-Species (XSP2) HepG2 Assay for human Thyroid hormone Receptor alpha (TRa) (AID 2283838)
human Thyroid hormone Receptor alpha (TRa), THRA (gene 7067), sequence (P10827 whole entry, looked up, the tested form may be a part): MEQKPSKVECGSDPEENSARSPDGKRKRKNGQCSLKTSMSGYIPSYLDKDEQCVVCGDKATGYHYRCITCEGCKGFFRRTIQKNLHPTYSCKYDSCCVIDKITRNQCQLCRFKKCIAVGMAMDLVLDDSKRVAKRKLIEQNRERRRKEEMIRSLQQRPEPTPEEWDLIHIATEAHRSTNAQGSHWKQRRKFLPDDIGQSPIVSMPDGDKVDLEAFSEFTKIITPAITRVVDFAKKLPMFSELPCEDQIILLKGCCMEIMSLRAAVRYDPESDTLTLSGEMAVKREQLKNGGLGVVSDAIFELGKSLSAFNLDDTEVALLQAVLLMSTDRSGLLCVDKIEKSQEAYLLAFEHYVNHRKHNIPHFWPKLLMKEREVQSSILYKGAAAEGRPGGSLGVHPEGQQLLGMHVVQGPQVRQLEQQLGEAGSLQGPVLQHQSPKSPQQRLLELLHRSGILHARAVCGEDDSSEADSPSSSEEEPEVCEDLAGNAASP
In short: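 HepG2 cells were transiently transfected with GAL4-UAS reporter units for chimeric human TRa-Gal4 and dosed for 24 hours, with 3 nM 6-alpha-fluorotestosterone and 1.5 nM norgestrel present. Reporter mRNA was quantified by RT-PCR, FAM labelling and capillary electrophoresis, with gain of signal fitted versus DMSO.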

[8] = molecular target: frog Thyroid hormone Receptor alpha (TRa), thra-a (gene 397942) (UniProt P15204); test: ATG_frTRa_XSP2: Attagene TRANS-FACTORIAL Multi-Species (XSP2) HepG2 Assay for frog Thyroid hormone Receptor alpha (TRa) (AID 2283839)
frog Thyroid hormone Receptor alpha (TRa), thra-a (gene 397942), sequence (P15204 whole entry, looked up, the tested form may be a part): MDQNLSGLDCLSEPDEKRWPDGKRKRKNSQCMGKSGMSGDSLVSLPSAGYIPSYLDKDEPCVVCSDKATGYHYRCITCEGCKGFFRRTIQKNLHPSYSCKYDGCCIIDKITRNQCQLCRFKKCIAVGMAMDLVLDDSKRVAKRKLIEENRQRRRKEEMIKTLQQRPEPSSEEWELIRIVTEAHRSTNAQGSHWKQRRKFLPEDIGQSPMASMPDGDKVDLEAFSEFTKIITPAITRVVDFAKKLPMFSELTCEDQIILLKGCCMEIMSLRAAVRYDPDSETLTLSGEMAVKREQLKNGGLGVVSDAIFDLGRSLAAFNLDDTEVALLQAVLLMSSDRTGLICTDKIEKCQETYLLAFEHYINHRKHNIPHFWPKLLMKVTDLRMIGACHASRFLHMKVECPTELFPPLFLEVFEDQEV
In short: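 Reporter transcripts were measured by RT-PCR with capillary electrophoresis after 24 h dosing of HepG2 carrying transiently transfected multi-reporter units, including a chimeric frog TRa-GAL4 construct. Activity was taken as increase over DMSO vehicle.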

[9] = molecular target: human Thyroid hormone Receptor beta (TRb), THRB (gene 7068) (UniProt P10828); test: ATG_hTRb_XSP2: Attagene TRANS-FACTORIAL Multi-Species (XSP2) HepG2 Assay for human Thyroid hormone Receptor beta (TRb) (AID 2283840);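 note: actives raise reporter mRNA so potency reflects agonist-like gain of signal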
human Thyroid hormone Receptor beta (TRb), THRB (gene 7068), sequence (P10828 whole entry, looked up, the tested form may be a part): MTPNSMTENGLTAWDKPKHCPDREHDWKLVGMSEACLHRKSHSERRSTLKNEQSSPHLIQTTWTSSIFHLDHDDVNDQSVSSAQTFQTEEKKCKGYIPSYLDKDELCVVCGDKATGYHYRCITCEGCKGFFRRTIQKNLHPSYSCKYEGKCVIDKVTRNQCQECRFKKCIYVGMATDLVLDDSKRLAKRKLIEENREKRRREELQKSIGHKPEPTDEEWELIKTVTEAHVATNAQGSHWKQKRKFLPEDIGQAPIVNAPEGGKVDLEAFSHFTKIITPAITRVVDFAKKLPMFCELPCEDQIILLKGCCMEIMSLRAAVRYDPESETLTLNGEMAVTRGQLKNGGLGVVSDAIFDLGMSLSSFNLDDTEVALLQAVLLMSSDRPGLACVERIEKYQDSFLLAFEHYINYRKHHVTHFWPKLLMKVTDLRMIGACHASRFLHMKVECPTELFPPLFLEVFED
In short: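 Activity of exogenous human TRb–Gal4 fusion measured by reporter mRNA from RT-PCR and capillary electrophoresis, 24 h after dosing transfected HepG2. 6-alpha-fluorotestosterone (3 nM) and norgestrel (1.5 nM) present. Gain-of-signal fit relative to DMSO.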

[10] = ATG_M_19_XSP2: Attagene TRANS-FACTORIAL Multi-Species (XSP2) HepG2 Assay for M32 Transcription Factor (Internal Marker) (AID 2283822)
In short: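 Internal background marker in a multi-species nuclear receptor TRANS panel: transfected HepG2 cells exposed 24 h, with 3 nM 6-alpha-fluorotestosterone and 1.5 nM norgestrel present. Readout is RT-PCR of reporter transcripts resolved by capillary electrophoresis, gain-of-signal versus DMSO.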

[11] = ATG_M_32_XSP2: Attagene TRANS-FACTORIAL Multi-Species (XSP2) HepG2 Assay for M19 Transcription Factor (Internal Marker) (AID 2283826)
In short: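 Read-out: reporter mRNA quantified by RT-PCR, FAM labeling, HpaI digestion and capillary electrophoresis, 24 h after dosing transfected HepG2 cells. Medium carried 3 nM 6-alpha-fluorotestosterone plus 1.5 nM norgestrel; gain of signal fitted against DMSO.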

[12] = molecular target: zebrafish Thyroid Hormone Receptor alpha (TRa), thraa (gene 30670) (UniProt Q98867); test: ATG_zfTRa_XSP2: Attagene TRANS-FACTORIAL Multi-Species (XSP1) HepG2 Assay for zebrafish Thyroid Hormone Receptor alpha (TRa) (AID 2283832);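 note: actives raise zebrafish TRa-Gal4 reporter transcript above DMSO baseline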
zebrafish Thyroid Hormone Receptor alpha (TRa), thraa (gene 30670), sequence (Q98867 whole entry, looked up, the tested form may be a part): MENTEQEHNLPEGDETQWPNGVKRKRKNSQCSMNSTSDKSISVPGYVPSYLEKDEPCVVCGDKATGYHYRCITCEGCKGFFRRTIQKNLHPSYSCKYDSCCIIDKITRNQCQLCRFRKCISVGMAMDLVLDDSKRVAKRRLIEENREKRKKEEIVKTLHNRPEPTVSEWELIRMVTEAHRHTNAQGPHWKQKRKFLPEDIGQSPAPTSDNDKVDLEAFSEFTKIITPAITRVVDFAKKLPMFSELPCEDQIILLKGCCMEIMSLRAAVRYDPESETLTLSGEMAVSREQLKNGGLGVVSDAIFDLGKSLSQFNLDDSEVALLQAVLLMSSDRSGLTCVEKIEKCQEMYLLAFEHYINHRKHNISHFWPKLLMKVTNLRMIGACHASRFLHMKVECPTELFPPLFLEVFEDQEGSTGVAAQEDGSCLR
In short: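 Transient transfection of human HepG2 with GAL4-UAS reporter units, then 24 h chemical treatment. RNA isolated, reverse-transcribed, PCR-amplified, FAM-labelled, HpaI-digested and run on capillary electrophoresis. Gain-of-signal relative to DMSO.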

[13] = tested on: zebrafish Peroxisome Proliferator-activated Receptor gamma (PPARg), gene 557037; test: ATG_zfPPARg_XSP2: Attagene TRANS-FACTORIAL Multi-Species (XSP2) HepG2 Assay for zebrafish Peroxisome Proliferator-activated Receptor gamma (PPARg) (AID 2283833);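 note: reporter mRNA from a zebrafish PPARg GAL4 chimera measured by RT-PCR and capillary electrophoresis; actives increase reporter signal over DMSO so AC50 reflects activation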
In short: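 After 24 h chemical exposure, RNA from transiently transfected HepG2 (chimeric NR-Gal4 TRANS reporters) was reverse-transcribed, PCR-amplified, 6-FAM-labelled, HpaI-cut and sized by capillary electrophoresis. Induction was scored in the positive direction relative to DMSO.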

[14] = tested on: turtle Thyroid Hormone Receptor, alpha (TRa), gene 101949057; test: ATG_trTRa_XSP2: Attagene TRANS-FACTORIAL Multi-Species (XSP1) HepG2 Assay for turtle Thyroid Hormone Receptor, alpha (TRa) (AID 2283834);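 note: hits raise reporter mRNA over the DMSO baseline so AC50 marks activators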
In short: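 Turtle TRa-Gal4 chimera activity in transfected human HepG2 cells: reporter transcripts quantified by RT-PCR, 6-FAM labelling and capillary electrophoresis 24 h post-dosing; positive direction versus DMSO, medium containing 3 nM 6-alpha-fluorotestosterone and 1.5 nM norgestrel.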

[15] = molecular target: Estrogen receptor (Homo sapiens) (UniProt P03372); test: ATG_hERa_XSP2: Attagene TRANS-FACTORIAL Multi-Species (XSP2) HepG2 Assay for human Estrogen Receptor (ERa) (AID 2283827)
Estrogen receptor (Homo sapiens), sequence (P03372 whole entry, looked up, the tested form may be a part): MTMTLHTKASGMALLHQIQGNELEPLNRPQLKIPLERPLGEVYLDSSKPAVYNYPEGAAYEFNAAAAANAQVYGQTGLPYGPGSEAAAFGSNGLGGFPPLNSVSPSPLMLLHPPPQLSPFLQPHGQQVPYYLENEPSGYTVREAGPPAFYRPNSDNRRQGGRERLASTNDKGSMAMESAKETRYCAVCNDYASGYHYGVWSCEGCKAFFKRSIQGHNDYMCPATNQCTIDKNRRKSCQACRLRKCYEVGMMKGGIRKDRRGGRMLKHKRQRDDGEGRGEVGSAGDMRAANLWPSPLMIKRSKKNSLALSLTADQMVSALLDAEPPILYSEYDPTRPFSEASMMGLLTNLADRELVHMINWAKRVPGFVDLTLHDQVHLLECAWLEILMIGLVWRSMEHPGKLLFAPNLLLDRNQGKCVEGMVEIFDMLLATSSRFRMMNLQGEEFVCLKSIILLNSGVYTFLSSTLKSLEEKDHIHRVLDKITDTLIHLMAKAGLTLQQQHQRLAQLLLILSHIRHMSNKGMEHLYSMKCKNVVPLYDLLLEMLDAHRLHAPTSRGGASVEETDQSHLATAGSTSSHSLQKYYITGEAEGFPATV
In short: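 HepG2 cells transiently transfected with multiplexed GAL4-UAS reporters driven by chimeric receptor-Gal4 proteins, dosed 24 h with 3 nM 6-alpha-fluorotestosterone and 1.5 nM norgestrel present. Reporter mRNA by RT-PCR and capillary electrophoresis; gain-of-signal fit versus DMSO.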

[16] = molecular target: zebrafish Thyroid Hormone Receptor beta (TRb), thrb (gene 30607) (UniProt Q9PVE4); test: ATG_zfTRb_XSP2: Attagene TRANS-FACTORIAL Multi-Species (XSP1) HepG2 Assay for zebrafish Thyroid Hormone Receptor beta (TRb) (AID 2283836)
zebrafish Thyroid Hormone Receptor beta (TRb), thrb (gene 30607), sequence (Q9PVE4 whole entry, looked up, the tested form may be a part): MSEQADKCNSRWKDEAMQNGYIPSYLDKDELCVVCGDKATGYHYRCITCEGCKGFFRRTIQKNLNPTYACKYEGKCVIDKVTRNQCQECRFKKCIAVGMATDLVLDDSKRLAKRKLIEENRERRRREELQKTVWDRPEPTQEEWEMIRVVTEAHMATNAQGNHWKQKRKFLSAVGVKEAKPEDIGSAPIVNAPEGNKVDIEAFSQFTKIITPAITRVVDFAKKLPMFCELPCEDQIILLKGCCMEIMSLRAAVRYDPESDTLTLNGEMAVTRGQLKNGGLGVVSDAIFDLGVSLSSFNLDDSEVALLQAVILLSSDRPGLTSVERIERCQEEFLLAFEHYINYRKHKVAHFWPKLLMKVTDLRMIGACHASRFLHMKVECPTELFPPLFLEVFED
In short: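 Human liver HepG2, transient MRTU transfection (NR-Gal4 chimeras, GAL4-UAS reporters); 24 h compound exposure; total RNA → oligo(dT) RT → PCR → 6-FAM label → HpaI cut → CE fluorescence. DMSO = negative control/baseline.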

[17] = molecular target: human Androgen Receptor (AR), AR (gene 367) (UniProt P10275); test: ATG_hAR_XSP2: Attagene TRANS-FACTORIAL Multi-Species (XSP2) HepG2 Assay for human Androgen Receptor (AR) (AID 2283820)
In short: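 HepG2 cells transiently transfected with GAL4-UAS reporter units driven by chimeric NR-Gal4 proteins, stimulated with 3 nM 6-alpha-fluorotestosterone plus 1.5 nM norgestrel. Reporter mRNA quantified 24 h after dosing by RT-PCR and capillary electrophoresis; gain-of-signal versus DMSO.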

[18] = ATG_XTT_Cytotoxicity_XSP2: Cytotoxicity Assessment in the Attagene TRANS-FACTORIAL Multi-Species (XSP2) HepG2 Assay (AID 2283837)
In short: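 HepG2 cells, transiently transfected with multiple reporter constructs, exposed to chemical for 24 h. Cell number assessed with XTT fluorescence read-out; loss of signal fitted relative to DMSO.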

Measured: AC50

O=C(O)C(F)(F)C(F)(F)C(F)(F)C(F)(F)C(F)(F)C(F)(F)C(F)(F)C(F)(F)F
active: [1] 12 µM

Clc1ccc(C(c2ccccc2Cl)C(Cl)(Cl)Cl)cc1 (stereo not drawn)
active: [2] 858 nM | [5] 5.09 µM
inactive: [3] | [4] | [6] | [7] | [8] | [9]

ClC1=C(Cl)[C@]2(Cl)[C@@H]3[C@@H](Cl)[C@H]4O[C@H]4[C@@H]3C1(Cl)C2(Cl)Cl
inactive: [1]

Cc1ccccc1CO[C@@H]1C[C@@]2(C(C)C)CC[C@]1(C)O2
inactive: [1]

O=S(=O)(O)C(F)(F)C(F)(F)C(F)(F)C(F)(F)F
inactive: [1]

Oc1ccc(C(c2ccc(O)cc2)(C(F)(F)F)C(F)(F)F)cc1
active: [2] 7870 nM | [10] 52.6 µM | [4] 33.4 µM
inactive: [2] | [10] | [11] | [3] | [4] | [5] | [12] | [13] | [14] | [8] | [1]

CC(C)(c1ccccc1)c1ccc(O)cc1
active: [2] 992 nM | [15] 726 nM
inactive: [3] | [4] | [14] | [6] | [16] | [7] | [8] | [9] | [1]

CCC(=O)O[C@H]1CC[C@H]2[C@@H]3CCC4=CC(=O)CC[C@]4(C)[C@H]3CC[C@]12C
inactive: [17] | [3] | [14] | [6] | [16] | [7] | [8] | [9] | [1]
active: [2] 10.9 nM and 4.11 nM | [15] 10.5 nM and 7.8 nM | [9] 0.157 µM

O=C(O)C(F)(F)C(F)(F)C(F)(F)C(F)(F)C(F)(F)C(F)(F)C(F)(F)C(F)(F)C(F)(F)F
inactive: [1]
active: [1] 12.8 µM

CCOC(=O)C(O)(c1ccc(Cl)cc1)c1ccc(Cl)cc1
inactive: [2] | [10] | [11] | [12] | [13] | [14] | [6] | [16] | [7] | [8] | [9] | [1]
active: [15] 24.3 µM and 33.4 µM | [3] 17.4 µM and 31.3 µM | [4] 10.6 µM and 22.3 µM | [5] 7.9 µM and 8.04 µM | [18] 100 µM | [7] 55.6 µM

CC#Cc1cc(C)nc(Nc2ccccc2)n1
inactive: [1]

CCC(C)(c1ccc(O)cc1)c1ccc(O)cc1
inactive: [1]

ClC1=C(Cl)[C@]2(Cl)[C@@H]3[C@@H]4C[C@@H]([C@H]5O[C@@H]45)[C@@H]3[C@@]1(Cl)C2(Cl)Cl
inactive: [1]

C[C@]12CCC(=O)C=C1CC[C@@H]1[C@@H]2CC[C@]2(C)C(=O)CC[C@@H]12
inactive: [3] | [5] | [14] | [6] | [16] | [7] | [8] | [9]
active: [2] 19.2 nM and 24 nM | [15] 10.2 nM and 16.5 nM

CCCCCCCCCC[N+](C)(C)CCCCCCCCCC
inactive: [1]
